Measured values taken from PubChem BioAssay AID1508600 (Functional Genomics Laboratory (NCATS/FGL), 2020).
About 3,700 (7%) of roughly 53,000 sequences were called active. The sample as a whole holds a higher share of actives than the screen did. A number with no mark means an inactive call.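 Rule for the calls: active = gene knockdowns whose robust z-score for IL-1 alpha signal is at least 2 or at most -2, so actives lie on both sides; inactive = the rest.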

Test: Components of the Cytosolic LPS Sensing Pathway: Gene Identification via Genome-wide siRNA Screen;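 note: robust z of the log signal after scaling to non-targeting control siRNA wells of the plate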
Conditions: RAW264.7 macrophages, IL-1a HTRF, actives lie on both sides, screened at 100 nM (by protocol), cells primed 5 h with Pam3CSK4 first
Method in brief: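 Cells (RAW264.7, 1×10^4 per well) were transfected with siRNA at 100 nM and cultured 48h at 37 degrees C. Pam3CSK4 was added for 5 hours; LipidA transfection followed for 24 hour. IL-1a was then measured by HTRF.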

Row | Sequence | z-score
1 | GGCUGUCCUUUUCCUCUUATT against Yipf6 | 1.49
2 | GCCGUAGGUUAGAGAAUCGTT against Nxnl1 | -0.348
3 | GCUGAGACUUCGAGCCUAUTT against Polr2c | -0.976
4 | GCCGUAUCGAUUCUAUUUCTT against Slc6a17 | 1.09
5 | CCUUAGGAUUUGAACGCGUTT against Cutc | -0.554
6 | GGUCGGUUGCUUUAGUGAATT against Magee2 | 1.42
7 | GGAGAAUAUGUCGUCAUGATT against Gabra3 | -1.09
8 | CGUUGUCAAAAGGACCCAUTT against Pvr | -0.766
9 | CGUGAAAAAGUUAGCAAGUTT against Tars2 | 0.198
10 | GGUCAUUAUUGUCAUCUACTT against Tmem9 | -0.323
11 | CGAGAGUGAUGCGCAUUUCTT against Sf3b5 | -3.04 (active)
12 | CGAUCCUCAUCUUUAUAUATT against Agbl1 | -0.33
13 | GGAGUUGCCCUCAUCUUCATT against Casp6 | -1.59
14 | GGUGUAGACUCCAACAUGUTT against Aarsd1 | 1.69
15 | GGGCUGUAUUUCUUUACCCTT against Mrgprb2 | 0.508
16 | GGAGCAAGAGUCUAAAUGATT against Rubcn | -2.23 (active)
17 | GGACAUUUUUAUUAGUGGATT against Gtpbp8 | 1.04
18 | GCUUUUUGUGAAACUGGCCTT against Pstpip2 | 0.191
19 | GGCAAAUCAAGCAGAAAAUTT against Ncor1 | 0.739
20 | CGGGCUGCUACGAAAAAGUTT against Tspan9 | 0.152
21 | GCACCUGAGCUUUCGAAUATT against Fam3a | -0.373
22 | GGACAAACGGGAAAAGAAGTT against Sprr2d | -2.04 (active)
23 | GCUUGUGAGUGGAACUUUCTT against Mcm6 | 0.62
24 | GGGUCUCAAAGCAGUUUUUTT against Rhoj | 3.99 (active)
25 | GCAGCUUUGAAAUUGUCCATT against Stard5 | -1.72
26 | GCCAAAGUAGCAUUAGUGATT against Dip2b | -1.39
27 | GCAUUGGUGUUUAGUUGGUTT against Gdf2 | 1.11
28 | GGACUUGCUAAGAGACCAATT against Cntn2 | 4.74 (active)
29 | GGAAAAGAAGUUUAAACGGTT against Svs6 | -0.413
